Inconclusive results are not listed. The source made the active and inactive calls. Calls follow the shape of the dose curve; as a rule, active = well fitted cell-killing curve with a large enough effect; inconclusive = small, poorly fitted or top-dose-only effect, or effect the other way; inactive = flat fitted curve, though single readings scatter.
Legend:
Experiment in all cases: Primary qHTS to identify gynecologic anti-cancer compounds using libraries of approved drugs and bioactive compounds (AID 1345084); also: nearly all actives have a fitted effect of over 55% in size
C33A = conditions: Gynecologic cancer cell panel viability, ATPlite luminescence, 48 h; series mostly up to 57.5 µM
Method in brief: (§1)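 Cells, 1,000 per well, were allowed to settle for 16 h at 37 C before compound addition. Five concentrations were tested for 48 h, and viability was read by ATPlite luminescence after 15 min at room temperature.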

CAOV3 = conditions: Gynecologic cancer cell panel viability, ATPlite luminescence, 48 h; series mostly up to 57.5 µM
Method in brief: as §1

CASKI = conditions: Gynecologic cancer cell panel viability, ATPlite luminescence, 48 h; series mostly up to 57.5 µM
Method in brief: as §1

Es-2 = conditions: Gynecologic cancer cell panel viability, ATPlite luminescence, 48 h; series mostly up to 57.5 µM
Method in brief: as §1

HeLa = conditions: Gynecologic cancer cell panel viability, ATPlite luminescence, 48 h; series mostly up to 57.5 µM
Method in brief: as §1

Hek293T = conditions: Gynecologic cancer cell panel viability, ATPlite luminescence, 48 h, control line for the selectivity index; series mostly up to 57.5 µM
Method in brief: as §1

JEG-3 = conditions: Gynecologic cancer cell panel viability, ATPlite luminescence, 48 h; series mostly up to 57.5 µM
Method in brief: as §1

OV90 = conditions: Gynecologic cancer cell panel viability, ATPlite luminescence, 48 h; series mostly up to 57.5 µM
Method in brief: as §1

PA-1 = conditions: Gynecologic cancer cell panel viability, ATPlite luminescence, 48 h; series mostly up to 57.5 µM
Method in brief: as §1

SKOV3 = conditions: Gynecologic cancer cell panel viability, ATPlite luminescence, 48 h; series mostly up to 57.5 µM
Method in brief: as §1

Tov-21-G = conditions: Gynecologic cancer cell panel viability, ATPlite luminescence, 48 h; series mostly up to 57.5 µM
Method in brief: as §1

Tov112D = conditions: Gynecologic cancer cell panel viability, ATPlite luminescence, 48 h; series mostly up to 57.5 µM
Method in brief: as §1
% is scaled to controls: 0 for no effect and ±100 for the full control effect.

C=C1CC2OC(=O)C(=C)C2C(O)/C=C(\C)CCC1O (stereo not drawn)
inactive: Potency (C33A) | Potency (CAOV3) | Potency (CASKI) | Potency (Es-2) | Potency (HeLa) | Potency (Hek293T) | Potency (JEG-3) | Potency (OV90) | Potency (PA-1) | Potency (SKOV3) | Potency (Tov-21-G) | Potency (Tov112D)

NS(=O)(=O)c1ccc(N2CCN(CC[C@@H]3OCCc4ccccc43)CC2)cc1
inactive: Potency (C33A) | Potency (CAOV3) | Potency (CASKI) | Potency (Es-2) | Potency (HeLa) | Potency (Hek293T) | Potency (JEG-3) | Potency (OV90) | Potency (PA-1) | Potency (SKOV3) | Potency (Tov-21-G) | Potency (Tov112D)

CC1(C)C2CCC(CO[C@@H]3O[C@H](CO[C@@H]4OC[C@](O)(CO)[C@H]4O)[C@@H](O)[C@H](O)[C@H]3O)C1C2 (stereo partly drawn)
inactive: Potency (C33A) | Potency (CAOV3) | Potency (CASKI) | Potency (Es-2) | Potency (HeLa) | Potency (Hek293T) | Potency (JEG-3) | Potency (OV90) | Potency (PA-1) | Potency (SKOV3) | Potency (Tov-21-G) | Potency (Tov112D)

CN(C)[C@@H]1CCc2[nH]c3ccc(NC(=O)c4ccc(F)cc4)cc3c2C1
inactive: Potency (C33A) | Potency (CAOV3) | Potency (CASKI) | Potency (Es-2) | Potency (HeLa) | Potency (Hek293T) | Potency (JEG-3) | Potency (OV90) | Potency (PA-1) | Potency (SKOV3) | Potency (Tov-21-G) | Potency (Tov112D)

Cn1ccc(NC(=O)c2cc(Oc3ccc(C(=O)N4CCC4)c(F)c3)c3c(c2)OC(C)(C)C3)n1
inactive: Potency (C33A) | Potency (CAOV3) | Potency (CASKI) | Potency (Es-2) | Potency (HeLa) | Potency (Hek293T) | Potency (JEG-3) | Potency (OV90) | Potency (PA-1) | Potency (SKOV3) | Potency (Tov-21-G) | Potency (Tov112D)

Cc1nc(C#Cc2ccnc(Cl)c2)c(C)n1-c1ccc(OC(F)(F)F)cc1
inactive: Potency (C33A) | Potency (CAOV3) | Potency (CASKI) | Potency (Es-2) | Potency (HeLa) | Potency (Hek293T) | Potency (JEG-3) | Potency (OV90) | Potency (PA-1) | Potency (SKOV3) | Potency (Tov-21-G) | Potency (Tov112D)

CC(C)(CO)c1cc2cc(NC(=O)C3(c4ccc5c(c4)OC(F)(F)O5)CC3)c(F)cc2n1CC(O)CO (stereo not drawn)
inactive: Potency (C33A) | Potency (CAOV3) | Potency (CASKI) | Potency (Es-2) | Potency (HeLa) | Potency (Hek293T) | Potency (JEG-3) | Potency (OV90) | Potency (PA-1) | Potency (SKOV3) | Potency (Tov-21-G) | Potency (Tov112D)

CCOc1ccc(S(=O)(=O)N2CCCCCC2)c2ccccc12
inactive: Potency (C33A) | Potency (CAOV3) | Potency (CASKI) | Potency (Es-2) | Potency (HeLa) | Potency (Hek293T) | Potency (JEG-3) | Potency (OV90) | Potency (PA-1) | Potency (SKOV3) | Potency (Tov-21-G) | Potency (Tov112D)

CN1CC[C@@H](c2c(O)cc(O)c3c(=O)cc(-c4ccc(C(F)(F)F)cc4Cl)oc23)[C@@H]1CO
inactive: Potency (C33A) | Potency (CAOV3) | Potency (CASKI) | Potency (Es-2) | Potency (HeLa) | Potency (Hek293T) | Potency (JEG-3) | Potency (OV90) | Potency (PA-1) | Potency (SKOV3) | Potency (Tov-21-G) | Potency (Tov112D)

CC(=O)O[C@@H]1C[C@]2(C)[C@@]3(CCC4[C@@]5(C)CC[C@H](O[C@@H]6O[C@H](C(=O)O)[C@@H](O)[C@H](OC7OC(CO)C(O)C(O)[C@H]7O[C@@H]7O[C@@H](C)[C@H](O)[C@@H](O)[C@H]7O[C@@H]7OC[C@](O)(CO)[C@H]7O)[C@H]6OC6OC(CO)C(O)C(O)C6O)C(C)(C)C5CC[C@]42C)OC[C@@]12CCC(C)(C)CC23 (stereo partly drawn)
inactive: activity change, negative = cytotoxicity (C33A) 2.65% [at 6.55 µM] | activity change, negative = cytotoxicity (CAOV3) 0.174% [at 6.55 µM] | activity change, negative = cytotoxicity (CASKI) 16.9% [at 6.55 µM] | activity change, negative = cytotoxicity (Es-2) -3.44% [at 6.55 µM] | activity change, negative = cytotoxicity (HeLa) -0.755% [at 6.55 µM] | activity change, negative = cytotoxicity (Hek293T) -10.7% [at 6.55 µM] | activity change, negative = cytotoxicity (JEG-3) -4.85% [at 6.55 µM] | activity change, negative = cytotoxicity (OV90) -14.9% [at 6.55 µM] | activity change, negative = cytotoxicity (PA-1) -13% [at 6.55 µM] | activity change, negative = cytotoxicity (SKOV3) 27.9% [at 6.55 µM] | activity change, negative = cytotoxicity (Tov-21-G) -2.25% [at 6.55 µM] | activity change, negative = cytotoxicity (Tov112D) -4.27% [at 6.55 µM]

CCC[C@H](N[C@H]1CCc2cc(F)cc(F)c2C1)C(=O)Nc1cn(C(C)(C)CNCC(C)(C)C)cn1
inactive: Potency (C33A) | Potency (CAOV3) | Potency (CASKI) | Potency (Es-2) | Potency (HeLa) | Potency (Hek293T) | Potency (JEG-3) | Potency (OV90) | Potency (PA-1) | Potency (SKOV3) | Potency (Tov-21-G) | Potency (Tov112D)

O=C(C(Cc1cccc(C(F)(F)F)c1)NS(=O)(=O)c1cc(F)c2c(c1)CCNC2)N1CCCC1 (stereo not drawn)
inactive: Potency (C33A) | Potency (CAOV3) | Potency (CASKI) | Potency (Es-2) | Potency (HeLa) | Potency (Hek293T) | Potency (JEG-3) | Potency (OV90) | Potency (PA-1) | Potency (SKOV3) | Potency (Tov-21-G) | Potency (Tov112D)

COc1ccc(-c2csc(NC(=O)[C@H]3CCCCN3S(=O)(=O)c3ccc(C)cc3)n2)cc1
inactive: Potency (C33A) | Potency (CAOV3) | Potency (CASKI) | Potency (Es-2) | Potency (HeLa) | Potency (Hek293T) | Potency (JEG-3) | Potency (OV90) | Potency (PA-1) | Potency (SKOV3) | Potency (Tov-21-G) | Potency (Tov112D)

CC(NCCCc1cccc(C(F)(F)F)c1)c1cccc2ccccc12 (stereo not drawn)
inactive: Potency (C33A) | Potency (CAOV3) | Potency (CASKI) | Potency (Es-2) | Potency (HeLa) | Potency (Hek293T) | Potency (JEG-3) | Potency (OV90) | Potency (PA-1) | Potency (SKOV3) | Potency (Tov-21-G) | Potency (Tov112D)

Source: PubChem BioAssay (NCATS)
